Experimental data published in PubChem BioAssay AID602342 (Broad Institute, 2012).
The campaign covered roughly 340,000 compounds. About 1,000 (0.29%) were called active.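 The calls were made as follows: active = mean replicate activation score at least 90 and every replicate individually at or above 90; inconclusive = only one of the two criteria met; inactive = neither criterion met.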 Only a selection was taken, and actives are over-represented in it overall.

Experiment: miR-122 Renilla sensor signal increase in Huh7, primary screen, miR-122 inhibitor project, cell-based, single point, plate reader (AID 602342);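 also: higher luciferase means less miR-122 activity so hits act as miR-122 inhibitors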
Conditions: Huh7 miR-122 Renilla luciferase sensor, 48 h, active compounds read high, neutral wells = 0, positive control = 100; at 16.7 µM unless noted

| Compound | activation (reporter increase) |
| --- | --- |
| C[C@@H]1CN([C@H](C)CO)C(=O)c2cccc(NS(=O)(=O)c3ccc(F)cc3)c2O[C@@H]1CN(C)S(=O)(=O)c1ccccc1 | -5.32% (inactive) |
| O=C(C1CCC1)N1CCCCN2[C@H](C1)[C@@H](c1ccc(C#CC3CCCC3)cc1)[C@@H]2CO | -25.6% (inactive) |
| C[C@@H]1CCCCO[C@H](CN(C)C(=O)NC2CCCCC2)[C@@H](C)CN([C@H](C)CO)C(=O)c2cc(NC(=O)CCC(F)(F)F)ccc2O1 | 4.05% (inactive) |
| Cc1cc(S(=O)(=O)NC2CCCCC2)ccc1OCC(=O)NCc1cccnc1 | 72% [at 12.5 µM] (inactive) |
| COc1ccc(S(=O)(=O)N(C)C[C@H]2OCCCC[C@@H](C)Oc3ccc(NC(=O)CCC(F)(F)F)cc3C(=O)N([C@@H](C)CO)C[C@H]2C)cc1 | 16.9% (inactive) |
| COc1ccc(NC(=O)N(C)C[C@H]2Oc3ccc(NS(=O)(=O)c4ccc(C)cc4)cc3C(=O)N([C@@H](C)CO)C[C@H]2C)cc1 | 3.8% (inactive) |
| Cc1sc2ncnc(SCC(=O)NC3CCS(=O)(=O)C3)c2c1C (stereo unspecified) | -0.478% [at 12.5 µM] (inactive) |
| C[C@H](CO)N1C[C@H](C)[C@@H](CN(C)Cc2ccc3c(c2)OCO3)Oc2c(NC(=O)C3CCOCC3)cccc2C1=O | 319% (active) |
| COc1ccc(CN(C)C[C@H]2OCCCC[C@@H](C)Oc3ccc(NS(=O)(=O)c4ccccc4)cc3C(=O)N([C@@H](C)CO)C[C@@H]2C)cc1 | -4.79% (inactive) |
| COc1ccccc1C#Cc1cnc2c(c1)C(=O)N([C@@H](C)CO)C[C@H](C)[C@@H](CN(C)C(=O)CC1CC1)O2 | -1.03% (inactive) |
| CCN(C[C@@H]1[C@H](c2ccccc2)[C@@H](CO)N1CC1CC1)C(=O)c1ccccn1 | -7.14% (inactive) |
| CC(C)c1cc(C(=O)N/N=C/C(Br)=C/c2ccccc2)n[nH]1 | 122% [at 12.5 µM] (active) |
| COc1ccc(NS(=O)(=O)c2ccc(NC(=O)c3ccc(N(C)S(C)(=O)=O)cc3)cc2)cc1 | 3.93% [at 12.5 µM] (inactive) |
| CC1=C(C)CC(C(=O)NNC(=O)c2csc3c2CCC(C(C)(C)C)C3)C(C(=O)O)C1 (stereo unspecified) | -0.996% [at 12.5 µM] (inactive) |
| C[C@@H]1CN([C@@H](C)CO)C(=O)Cc2cc(NC(=O)Nc3ccc(F)cc3)ccc2O[C@@H]1CN(C)C | -1.94% (inactive) |
| COc1ccc(OCC(=O)NCCc2ccc(S(N)(=O)=O)cc2)cc1 | -15.2% [at 12.5 µM] (inactive) |
| COc1ccccc1C(=O)Nc1ccccc1C(=O)Nc1ccccc1 | 1.44% [at 12.5 µM] (inactive) |
| CS(=O)(=O)N(CC(=O)Nc1ccc(F)cc1)C1CCCCC1 | 0.106% [at 12.5 µM] (inactive) |
| O=C(N[C@@H]1CC[C@H](CCn2cc(C3CC3)nn2)O[C@H]1CO)c1cccnc1 | -7.57% (inactive) |
| CO[C@H]1CN(C)C(=O)c2ccc(NS(=O)(=O)c3ccccc3C)cc2OC[C@H](C)NC[C@H]1C | 6.89% (inactive) |
| C[C@H](CO)N1C[C@H](C)[C@H](CN(C)C(=O)NC2CCCCC2)OCCCC[C@H](C)Oc2ccc(NC(=O)Nc3ccc4c(c3)OCO4)cc2C1=O | -2.47% (inactive) |
| CCOc1ncccc1C(=O)NNC(=O)c1cccc(S(=O)(=O)Nc2ccccc2OC)c1 | -0.667% [at 12.5 µM] (inactive) |
| C[C@H](CO)N1C[C@H](C)[C@@H](CN(C)Cc2ccccc2)Oc2c(NC(=O)C3CCOCC3)cccc2C1=O | 14.3% (inactive) |

| Compound | activation (reporter increase) |
| --- | --- |
| CCCNC(=O)Nc1ccc2c(c1)C(=O)N(C)[C@@H]1CC[C@@H](CC(=O)NC)O[C@H]1CO2 | -13.3% (inactive) |
| COc1ccccc1CNS(=O)(=O)c1cc2c3c(c1)CCC(=O)N3CCC2 | 6.96% [at 12.5 µM] (inactive) |
| Cc1ccc(S(=O)(=O)NC2CCCCCC2)cc1 | 106% [at 12.5 µM] (active) |
| Cn1cnc([N+](=O)[O-])c1Nc1ccccc1O | 2.42% [at 12.5 µM] (inactive) |
| COc1cc(NS(=O)(=O)c2ccc3ccccc3c2)c2ncccc2c1 | 152% [at 12.5 µM] (active) |
| Cc1ccc(NS(=O)(=O)c2ccc(F)cc2)nc1 | 4.41% [at 12.5 µM] (inactive) |
| COc1ccc(C(=O)Nc2ccccc2C(=O)N/N=C/c2ccccc2OC)cc1 | 115% [at 12.5 µM] (active) |
| Cc1noc(C)c1NC(=O)N(C)C[C@H]1OCc2cn(nn2)CCCC(=O)N([C@@H](C)CO)C[C@H]1C | 0.754% (inactive) |
| Cc1ccc(C(=O)Oc2ccc(C(=S)N3CCOCC3)cc2)cc1 | -1.88% [at 12.5 µM] (inactive) |
| COc1ccc(OCCCC(=O)NCCc2ccccc2)cc1 | 223% [at 12.5 µM] (active) |
| CCCNC(=O)N1C[C@@H](O)COC[C@@H]2O[C@@H](CC(=O)O)CC[C@H]21 | 0.047% (inactive) |
| O=S(=O)(NCCc1ccccn1)c1cc(Cl)cc(Cl)c1O | -4.9% [at 12.5 µM] (inactive) |
| C[C@@H]1CCCCO[C@H](CN(C)Cc2ccccc2)[C@H](C)CN([C@H](C)CO)C(=O)c2cc(NS(=O)(=O)c3ccc(Cl)cc3)ccc2O1 | -12.3% (inactive) |
| COc1ccc(N2CC(NS(=O)(=O)c3ccc4ccccc4c3)CC2=O)cc1 (stereo unspecified) | -5.35% [at 12.5 µM] (inactive) |
| CCCC(=O)Nc1ccc2c(c1)C(=O)N(C)[C@H]1CC[C@@H](CC(=O)NCc3cccc(F)c3)O[C@H]1CO2 | 120% (active) |
| Cc1ccc(C(=O)Nc2ccccc2-c2ccccc2)cc1S(=O)(=O)Nc1ccccc1 | 94% [at 12.5 µM] (active) |
| O=S(=O)(NC1CC1)c1ccc(Cl)cc1 | -7.11% [at 12.5 µM] (inactive) |
| CN1C(=O)c2cc(NS(=O)(=O)c3ccc(Cl)cc3)ccc2OC[C@H]2O[C@@H](CC(=O)O)CC[C@H]21 | 37.8% (inactive) |
| COc1ccc(S(=O)(=O)Nc2ccc3c(c2)OCO3)cc1Cl | 37.2% [at 12.5 µM] (inactive) |
| O=C(C1CCC1)N1C[C@H]2[C@@H](c3ccccc31)[C@@H](CO)N2C(=O)c1ccccc1F | -20% (inactive) |
| O=C(c1cccnc1)N1C[C@H]2[C@@H](c3ccccc31)[C@@H](CO)N2C(=O)Nc1ccccc1F | -2.82% (inactive) |
| O=C(NNC(=O)c1ccccc1O)c1ccccc1O | 530% [at 12.5 µM] (active) |
| Cc1cc(C)cc(NS(=O)(=O)c2ccc(F)cc2)c1 | 117% [at 12.5 µM] (active) |
